Bioassay records from PubChem BioAssay.
Only some compounds are listed: those with a hit (about 19% of all), similar ones and a draw of the others.
TDP1 cell CPT: growth inhibition of DT40 Tdp1-/-;hTDP1 cells with camptothecin (screen for TDP1 inhibitors); hit rate 12% among 420,000; chicken DT40 Tdp1-/-;hTDP1 cells + 20 nM CPT, ATP luminescence, 48 h; Potency, µM (top dose mostly 46.2 µM), for the others: at the top dose activity change, negative = growth inhibition, actives largely listed as inhibitors; also: potency is read from the fitted curve at half-maximal effect; % is scaled to controls: 0 for no effect and ±100 for the full control effect; nearly all actives have a fitted effect of over 55% in size
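Chicken DT40 Tdp1-/- cells complemented with human TDP1, 400 cells/well, exposed to compounds plus 20 nM camptothecin for at least 48 h at 37 C; viability read as ATP content by CellTiter-Glo luminescence.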
SW480 rerep: inducers of DNA re-replication in SW480 colon cancer cells; SW480 DNA re-replication, Hoechst DNA content imaging, 48 h; Potency, µM (doses to about 46.1 µM), without a hit: top-dose re-replication activation, most hits filed as activators; hit rate 1.8% among 340,000; also: potency is read from the fitted curve at half-maximal effect; % of control where 0% means no effect; nearly all actives have a fitted effect of over 55% in size
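DNA re-replication was detected as more nuclei of elevated Hoechst intensity after 48 hr exposure to compound (23 nL pinned per well of 250 cells).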
TDP1 cell noCPT: qHTS for Inhibitors of human tyrosyl-DNA phosphodiesterase 1 (TDP1): qHTS in cells in absence of CPT. Potency, µM (titrated, usually from 46.2 µM), inactives show at the highest dose activity change, negative = growth inhibition, hits mostly inhibitors. DT40 Tdp1-/- hTDP1 cells, no CPT, ATP luminescence, 48 h. hit rate 15% among 420,000; also: potency is read from the fitted curve at half-maximal effect; % is scaled to controls: 0 for no effect and ±100 for the full control effect; nearly all actives have a fitted effect of over 55% in size
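Stably hTDP1-transfected Tdp1-null chicken DT40 cells were treated with library compounds minus camptothecin and grown for at least 48 hr at 37 °C, after which cellular ATP was quantified by luminescence.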
Chronic BCR inh: chronic active BCR signaling inhibition; hit rate 0.05% among 340,000; ABC-DLBCL IkBa-CBG/CBR reporter, luminescence ratio, 4 h; Potency, µM (highest dose often 46.1 µM), for inactives: at the top dose activity change, negative = inhibition, actives largely listed as inhibitors; active = well fitted inhibition curve with a large enough effect in the signal ratio, with a control signal flat, not every such curve was filed as active; inconclusive = small, poorly fitted or top-dose-only effect, or effect the other way, or a change in a side signal; the % refers to the signal ratio;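 also: potency is read from the fitted curve at half-maximal effect; plate controls were basal doxycycline-induced cells for no effect and cells given 10 µM MG132 for full effect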
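Cell line TMD8 (human ABC DLBCL), stably expressing tet-inducible CBG68-IkBa fusion and CBR; IMDM/0.5% FBS; cpd up to 46 uM; dox induction, 4 h, 37C/5% CO2; dual luminescence; green/red ratio; MG132 control.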
MCF10A rerep: inducers of DNA re-replication in MCF 10A breast cells. MCF 10A DNA re-replication, Hoechst nuclear intensity, 48 h. Potency, µM (highest dose often 46.1 µM), for the others: at the top dose activity, positive = re-replication, most hits filed as activators. hit rate 2.9% among 350,000; also: potency is read from the fitted curve at half-maximal effect; % of control where 0% means no effect; nearly all actives have a fitted effect of over 50% in size
IL-1B inflam inh: inflammasome signaling inhibition, IL-1 beta readout. THP-1 LPS/ATP IL-1B secretion, AlphaLISA, 16 h; stronger effect = lower value. activity change, % at 57.5 µM. hit rate 4.7% among 360,000; in the data active = activity change below about -50%; inconclusive = mostly about -30% to -49%; also: % is scaled to controls: 0 for no effect and ±100 for the full control effect
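Secreted IL-1B measured by AlphaLISA bead assay after 16 h compound exposure of THP-1 cells; compounds (final up to 57.5 uM) added 1 h before LPS (250 ng/mL) and ATP (1.25 mM) stimulation; lower signal means less secretion.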
* = called active by the depositor; ! = not active in a repeat; [ ] = dose if it differs, or a comment. Unless noted, calls follow the shape of the dose curve; as a rule, active = well fitted curve in the direction sought with a large enough effect; inconclusive = small, poorly fitted or top-dose-only effect, or another doubt; inactive = no such curve, though single readings can be large; an effect the other way counts as inactive or inconclusive.

Cc1[nH]c(C)c(C(=O)/C=C/c2ccc([N+](=O)[O-])cc2)c1C was read as TDP1 cell CPT 16µM*, SW480 rerep inconclusive, TDP1 cell noCPT 23µM*, Chronic BCR inh inconclusive, MCF10A rerep 12µM* and IL-1B inflam inh -97*.
Cc1ccc(NC(=O)c2sc(Cl)nc2C)c(C)c1 was read as TDP1 cell CPT 4%, SW480 rerep -2%, TDP1 cell noCPT 3%, Chronic BCR inh 1%, MCF10A rerep -2% and IL-1B inflam inh -65*.
Screening COc1cccc(N2CCN(c3ncnc4c3nc3n4CCCCC3)CC2)c1 returned TDP1 cell CPT 16µM* and TDP1 cell noCPT 10µM*.
`CCOc1ccc(C(=O)N2CCC(c3ccncc3)CC2)cc1` gave TDP1 cell CPT 13µM*, TDP1 cell noCPT inconclusive and Chronic BCR inh 0%.
For O=C(Nc1cccnc1Cl)c1cccs1 the results were TDP1 cell CPT -8%, SW480 rerep -15%, TDP1 cell noCPT -3%, Chronic BCR inh -17%, MCF10A rerep -3% and IL-1B inflam inh -14.
O=C(Cn1cnc([N+](=O)[O-])n1)NCCO was read as TDP1 cell CPT 15%, SW480 rerep 6%, TDP1 cell noCPT -10%, Chronic BCR inh 4%, MCF10A rerep -1% and IL-1B inflam inh 8.
`CC(=O)c1ccccc1NS(=O)(=O)c1cc2c(cc1C)NC(=O)CO2` gave TDP1 cell CPT -6% and TDP1 cell noCPT 1%.
`N#Cc1ccc(C23CC4(C2)[C@H](CN(CC2CCCCC2)[C@@H]4c2ccccc2)C3c2ccccc2)cc1` (some centres undefined) gave TDP1 cell CPT inconclusive, SW480 rerep inconclusive, TDP1 cell noCPT 16µM*, Chronic BCR inh 8%, MCF10A rerep inconclusive and IL-1B inflam inh -13.
For C=C(c1ccc2nc(NC(=O)OC)[nH]c2c1)c1cccs1 the results were TDP1 cell CPT 0.73µM*, SW480 rerep 0.73µM*, TDP1 cell noCPT 0.82µM*, MCF10A rerep 0.58µM* and IL-1B inflam inh 46.
[C-]#[N+]c1cc(-c2ccncc2)c(C)[nH]c1=O was read as TDP1 cell CPT 7%[92.5 µM] and TDP1 cell noCPT 2%[92.5 µM].
`NC(=O)C1=CC2C3C=CC2(O)C(=O)OC3O1` (centres undefined) gave TDP1 cell CPT 5.2µM*, SW480 rerep 3.7µM*, TDP1 cell noCPT 5.8µM*, MCF10A rerep 2.9µM* and IL-1B inflam inh -96*.
CCOC(=O)c1c(NC(=O)C(C)Sc2cn(CCNC(=O)c3ccc(OC)c(OC)c3)c3ccccc23)sc2c1CCC2 (centres undefined) was read as TDP1 cell CPT 21µM* and TDP1 cell noCPT inconclusive.
Fc1cccc(Cl)c1-c1nnc2ccc3ccccc3n12 was read as TDP1 cell CPT 26µM*, SW480 rerep -1%, TDP1 cell noCPT 10µM*, Chronic BCR inh -6%, MCF10A rerep -3% and IL-1B inflam inh -17.
Screening O=C1C(=Cc2cccc(F)c2)Cc2ccccc21 returned TDP1 cell CPT -20%, TDP1 cell noCPT inconclusive and IL-1B inflam inh 22.
`Cc1c(C(=O)NCCC#N)sc(=O)n1Cc1ccc(C(=O)N(C)C)cc1` gave TDP1 cell CPT 3%, TDP1 cell noCPT -3% and IL-1B inflam inh 33.
CCOC(=O)c1ccc(CNCc2ccccc2)cc1 was read as TDP1 cell CPT -9%, SW480 rerep 14%, TDP1 cell noCPT inconclusive, Chronic BCR inh 7%, MCF10A rerep -28% and IL-1B inflam inh 0.
`COc1ccc(S(=O)(=O)N(CC(N)=O)C2CCCCC2)cc1Cl` gave TDP1 cell CPT 23µM*, SW480 rerep 8%, TDP1 cell noCPT inconclusive, Chronic BCR inh 0%, MCF10A rerep 1% and IL-1B inflam inh 0.
For S=C(NCCSCc1ccc(Cl)c(Cl)c1)Nc1ccccc1 the results were TDP1 cell CPT -19%, SW480 rerep inconclusive, TDP1 cell noCPT inconclusive, MCF10A rerep 26µM* and IL-1B inflam inh -25.
For COc1ccc(-c2nnc3n2N=C(c2ccccc2)CS3)cc1OC the results were Chronic BCR inh 10%.
`O=c1[nH]c(SCCOc2ccccc2F)nc2ccccc12` gave TDP1 cell CPT 2%, SW480 rerep -3%, TDP1 cell noCPT 6.5µM*, Chronic BCR inh inconclusive, MCF10A rerep 11% and IL-1B inflam inh 21.
Screening O=C1N(c2ccccc2C(F)(F)F)O[C@@]1(c1ccccc1)C1CCCC1 returned TDP1 cell CPT -22%, SW480 rerep -5%, TDP1 cell noCPT 0%, Chronic BCR inh 7%, MCF10A rerep 16µM* and IL-1B inflam inh -22.
Screening CC(C)[C@H](NC(=O)[C@@H]1Cc2ccccc2CN1C(=O)OC(C)(C)C)C(=O)NCc1ccco1 returned TDP1 cell CPT -4%, SW480 rerep -2%, TDP1 cell noCPT inconclusive, Chronic BCR inh 7%, MCF10A rerep -1% and IL-1B inflam inh 12.
COC(=O)c1cccc(Oc2cccc(Cl)n2)c1 was read as TDP1 cell CPT 5%, SW480 rerep inconclusive, TDP1 cell noCPT -13%, Chronic BCR inh inconclusive, MCF10A rerep -8% and IL-1B inflam inh 4.
For CCN1C(=O)[C@H]2[C@@H](c3ccc(OC)cc3)N[C@]3(CCCN(Cc4ccc(F)cc4)C3=O)[C@H]2C1=O the results were TDP1 cell CPT -25%, TDP1 cell noCPT inconclusive and IL-1B inflam inh 35.
For CCCCc1ccc(CC(=O)Nc2cc(S(=O)(=O)N3CCOCC3)ccc2O)cc1 the results were TDP1 cell CPT -27%, SW480 rerep -7%, TDP1 cell noCPT inconclusive, Chronic BCR inh 4%, MCF10A rerep 5% and IL-1B inflam inh 16.
For CC(C)Nc1ccc(-c2nc(-c3ccccn3)no2)cc1[N+](=O)[O-] the results were TDP1 cell CPT -4% and TDP1 cell noCPT -1%.
For O=C(NCCCn1ccnc1)c1ccc(COc2ccccc2)o1 the results were TDP1 cell CPT -13%, SW480 rerep -3%, TDP1 cell noCPT -10%, Chronic BCR inh 0%, MCF10A rerep 14% and IL-1B inflam inh 5.
